Out of some 360,000 compounds screened, about 10,000 (2.8%) were called active. Inconclusive results (about 4%) are left out. The full list was thinned out, with actives kept by preference. Unmarked numbers belong to inactive results. Calls come from the whole dose curve; as a rule, active = well fitted inhibition curve with a large enough effect; inconclusive = small, poorly fitted or top-dose-only effect; inactive = flat fitted curve, though single readings scatter.
biological target: Serine/threonine-protein kinase PLK1 (Homo sapiens) (UniProt P53350); assay: qHTS for Inhibitors of PLK1-PDB (polo-like kinase 1 - polo-box domain): Primary Screen; conditions: Plk1 PBD binding of FITC phosphopeptide, fluorescence polarization; note: nearly all actives have a fitted effect of over 65% in size; for max response, negative = inhibition: series mostly up to about 57 µM
% is set by controls: 0 for no effect and ±100 for the full control effect; potency is the fitted concentration of half-maximal effect.

Serine/threonine-protein kinase PLK1 (Homo sapiens), sequence (P53350 whole entry, looked up, the tested form may be a part): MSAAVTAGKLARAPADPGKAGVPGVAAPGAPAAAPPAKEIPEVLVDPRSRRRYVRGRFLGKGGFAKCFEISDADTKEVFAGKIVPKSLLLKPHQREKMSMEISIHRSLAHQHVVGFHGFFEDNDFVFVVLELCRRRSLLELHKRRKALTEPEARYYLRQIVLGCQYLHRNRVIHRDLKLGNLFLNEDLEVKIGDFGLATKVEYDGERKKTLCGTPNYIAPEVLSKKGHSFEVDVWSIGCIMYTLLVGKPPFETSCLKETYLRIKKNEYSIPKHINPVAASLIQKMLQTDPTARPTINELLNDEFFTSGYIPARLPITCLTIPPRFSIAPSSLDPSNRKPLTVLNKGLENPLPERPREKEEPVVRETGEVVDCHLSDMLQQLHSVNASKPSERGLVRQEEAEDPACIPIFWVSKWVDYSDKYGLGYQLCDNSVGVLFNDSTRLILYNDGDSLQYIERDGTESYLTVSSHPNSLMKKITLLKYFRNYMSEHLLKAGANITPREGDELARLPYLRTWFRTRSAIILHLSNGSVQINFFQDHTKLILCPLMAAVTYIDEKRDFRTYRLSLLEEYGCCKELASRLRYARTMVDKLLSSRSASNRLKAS

| Compound | max response, negative = inhibition | Potency |
| --- | --- | --- |
| NS(=O)(=O)c1ccc(NC(=O)/C=C/c2ccccc2Cl)cc1 | 2.86% | – |
| COc1ccc(C(=O)Nc2ccc(F)cc2F)cc1 | -1.72% | – |
| Cc1ccc(-c2cnc(C(O)c3cccc(C)c3C)[nH]2)cc1 (stereo not drawn) | 2.44% | – |
| NC(=O)C1(Nc2ccccc2Cl)CCCC1 | -11.6% | – |
| C=CCn1c(=S)[nH]c2nc3c(cc2c1=O)COC(C)(C)C3 | 1.98% | – |
| Cc1snc(SCc2c(F)cccc2Cl)c1C#N | -3.96% | – |
| COc1cccc2cc(-c3cc(=O)oc4cc(C)c(O)cc34)oc12 | -14.5% | – |
| Cc1ccc(S/C(=N\S(=O)(=O)c2ccc(Cl)cc2)c2ccccc2)cc1 | – | 2.67 µM (active) |
| O=C(CNC(=O)N1CC(=O)Nc2ccccc21)Nc1ccc(Br)cc1F | -4.26% | – |
| CC(C)(C)C(=O)c1cnc(Nc2ccccc2)s1 | -4.38% | – |
| COc1ccc(NC(=O)COC(=O)C2COc3ccccc3O2)cc1 (stereo not drawn) | -3.22% | – |
| COc1ccc(C)cc1NC(=S)N1CCOCC1 | -2.89% | – |
| CC1CCN(c2ccc3c(c2)S(=O)(=O)c2cc(C(=O)O)ccc2C3=O)CC1 | 2.83% | – |
| OC(c1ccc(F)cc1)c1ncc(-c2cccc(C(F)(F)F)c2)[nH]1 (stereo not drawn) | 1.19% | – |
| COc1ccc(-c2nnc(SCC(=O)Nc3cccnc3Cl)n2C)cc1 | -2.41% | – |
| O=C(O)/C=C/C(=O)NNc1ccc([N+](=O)[O-])cc1 | – | 6.7 µM (active) |
| CCOC(=O)C1CCN(CC(=O)Nc2ccc(OC)c(S(=O)(=O)N3CCCCC3)c2)CC1 | 3.48% | – |
| O=C(NC(=S)Nc1ccc(Cl)c(C(=O)O)c1)c1cncc(Br)c1 | -11.2% | – |
| Cc1cccc(C)c1-n1nnnc1C(CCc1ccccc1)N1CCN(C/C=C/c2ccccc2)CC1 (stereo not drawn) | -10.6% | – |
| CCOC(=O)C1=CC[C@@H](c2ccccc2)N(S(=O)(=O)c2ccc(C)cc2)[C@H]1c1ccc(CC)cc1 | -1.73% | – |
| Cc1nn(C)c(C)c1C(C)NC(=O)c1ccc(OC2CCN(Cc3ccccn3)CC2)cc1 (stereo not drawn) | – | 2.12 µM (active) |
| CC(C)(C)Cc1c(C2CCCCC2)nc2ccc(Br)cn12 | 3.52% | – |

| Compound | max response, negative = inhibition | Potency |
| --- | --- | --- |
| CCCCn1c(SCC(=O)N2CCOCC2)nc2c1c(=O)n(C)c(=O)n2C | -13.8% | – |
| COc1cccc(CNC(=O)CN(C)S(=O)(=O)c2ccc3c(c2)c(=O)n(C)c(=O)n3C)c1 | -6.18% | – |
| CC1(C(=O)Nc2cccc(Oc3ccccc3)c2)CCN1Cc1ccccc1Cl (stereo not drawn) | -5.84% | – |
| CC(C)[C@@H](NC(=O)OC(C)(C)C)C(=O)NCC1CCC(C(=O)N[C@@H](Cc2ccccc2)C(=O)O)CC1 (stereo partly drawn) | 3.75% | – |
| CCOc1ccc(Cl)cc1-c1cc(C(=O)NCc2cccs2)[nH]n1 | -0.638% | – |
| O=C(NCc1ccc(F)cc1F)[C@@H]1CCCN1C(=O)[C@@H]1CCCN1C(=O)c1cccc(Cl)c1 | -3.81% | – |
| CCn1c(SC)nc(O)c(C(c2ccc(OC)c(O)c2)c2c(O)nc(SC)n(CC)c2=O)c1=O | – | 16.8 µM (active) |
| CCN1/C(=C/C(=S)Nc2ccccc2)Sc2ccccc21 | – | 21.2 µM (active) |
| CN(Cc1ccccc1)C(=O)CCC1CCN(C(=O)c2ccco2)CC1 | -7.2% | – |
| COc1ccccc1CNC(=O)c1cc(-c2cc(F)ccc2OC)n[nH]1 | -1.03% | – |
| CC(=O)c1ccccc1NC(=O)C1CC(=O)N(c2ccc3c(c2)OCCO3)C1 (stereo not drawn) | 7.84% | – |
| CC(C)CCN1CCN(Cc2ccc(C(F)(F)F)cc2)CC1CCO (stereo not drawn) | 4.35% | – |
| C[C@H](CO)N1C[C@H](C)[C@@H](CN(C)S(=O)(=O)c2ccc(F)cc2)OCc2cnnn2CCCC1=O | -19.3% | – |
| Cc1coc2c(O)cc3c(c12)OC1(N2CCCCC2)C(=O)NCCCC31 (stereo not drawn) | – | 15 µM (active) |
| Cc1cc(C)c(NC(=S)N2CCCC2C(=O)O)c(C)c1 (stereo not drawn) | – | 6.7 µM (active) |
| COC(=O)c1ccc2nc(-c3ccccc3)c(Cc3ccc(OC)cc3C)n2c1 | -8.32% | – |
| CCCCCCC(O)(CCN1CCCCC1)c1ccccc1 (stereo not drawn) | – | 29.9 µM (active) |
| O=C(CSc1n[nH]c(-c2cccnc2)n1)Nc1ccnc2ccccc12 | -8.72% | – |
| COc1ccc(-c2ccc(CN3C(C(C)C)C(=O)N(Cc4cn(CC5CCCCC5)nn4)CCS3(=O)=O)cc2)cn1 (stereo not drawn) | -14.8% | – |
| Cn1cnc(S(=O)(=O)N2C[C@@H](O)COC[C@@H]3O[C@H](CC(=O)NC4CCC4)CC[C@H]32)c1 | -0.717% | – |
| COC(=O)Cc1ccc(NC(=S)NCc2ccccc2)cc1 | -14.7% | – |
| Cc1cc(C)nc(NS(=O)(=O)c2ccc(N/C=C\C(=O)c3cccs3)cc2)n1 | – | 26.7 µM (active) |

| Compound | max response, negative = inhibition | Potency |
| --- | --- | --- |
| COc1ccc(CN2C(=O)C(CC(=O)NCCN3CCOCC3)CC(C(=O)N(C(C)C)C(C)C)=C2C)cc1 (stereo not drawn) | 4.68% | – |
| Nc1[nH]c(C(=O)c2ccccc2)c(-c2ccncc2)c1C(=O)NCc1cccc2ccccc12 | -5.24% | – |
| COc1ccc(NC(=O)C(c2ccncc2)n2c(=O)c(-c3cc4ccccc4[nH]3)nc3ccccc32)cc1 (stereo not drawn) | 12.4% | – |
| CCOC(=O)C1(C)NC(c2ccco2)C2C(=O)N(c3ccccc3)C(=O)C21 (stereo not drawn) | -2.81% | – |
| CC(C)c1ccc(CC(=O)N2CCC2(C)C(=O)NS(=O)(=O)c2ccc(C(C)(C)C)cc2)cc1 (stereo not drawn) | -5.51% | – |
| O=C1CSC(=S)N1c1ccc(O)cc1 | 1.87% | – |
| CC(=O)Nc1cccc(Nc2ccc(C#N)cc2)c1 | 0.998% | – |
| CCOc1cc(C(=O)OCC(=O)Nc2cccc(C)c2)ccc1OCC(=O)N1CCOCC1 | -7.2% | – |
| CCCCC[C@H](C)N1C[C@@H](COCc2ccccc2)Oc2cc(N3CC[C@@H](N(C)C)C3)ccc2S1(=O)=O | 4.46% | – |
| Cc1cc2cc3n(c2nn1)N=C(Cl)CC3 | -3.02% | – |
| OC(c1cc(Cl)cc(Cl)c1)c1ncc(-c2ccccc2C(F)(F)F)[nH]1 (stereo not drawn) | 4.04% | – |
| Cc1cc(C(=O)CC#N)c(C)n1-c1c(C)n(C)n(-c2ccccc2)c1=O | – | 21.2 µM (active) |
| COc1ccc(-c2cc3c(c4c2ccn4C)C2CCC3C2)cn1 (stereo not drawn) | -0.384% | – |
| O=C(N[C@H]1CC[C@H](CC(=O)N2CCCCC2)O[C@@H]1CO)c1cccc(F)c1 | 6.09% | – |
| COCCCNC(=O)c1ccc(-c2c(C)noc2C)c2ccoc12 | -2.73% | – |
| CCC(c1nc2ccccc2[nH]1)n1c(=O)c(-c2cccs2)nc2ccccc21 (stereo not drawn) | 7.42% | – |
| COc1cccc(CNC(=O)[C@@H]2CCCN2C(=O)[C@@H]2CCCN2C(=O)c2ccccc2)c1 | -5.85% | – |
| O=C(Cc1ccc2c(c1)CCCC2)Nc1ccccc1Cl | – | 16.8 µM (active) |
| Cc1nnc(SCC(=O)Nc2cccc(N)c2)n1-c1ccccc1 | – | 26.7 µM (active) |
| CCCCCCN1CCN(C2CN(Cc3cn(CCCCCC)nn3)S(=O)(=O)C2)CC1 (stereo not drawn) | 6.53% | – |
| COc1ccc(C(=O)Nc2c(Cl)cc(Cl)cc2C(=O)N2CCC(C)CC2)cc1 | -14.4% | – |
| O=C(Nc1nnc([C@H]2C[C@H](O)[C@@H](CO)O2)s1)c1cccc(Cl)c1 | -11.4% | – |

| Compound | max response, negative = inhibition | Potency |
| --- | --- | --- |
| Nc1ccc2nc3c(=O)[nH]c(=S)[nH]c3nc2c1 | – | 2.67 µM (active) |
| O=C(NCc1ccc(F)cc1)c1cc(C2CCCCN2C(=O)c2cccs2)on1 (stereo not drawn) | -1.47% | – |
| Cc1ccc(C(=O)Nc2c(C#N)c(C)c(C)n2Cc2ccccc2)cc1 | -3.45% | – |
| C/C(=N\Nc1cccc(C(=O)O)c1)c1ccc2c(c1)Nc1ccccc1S2 | – | 26.7 µM (active) |
| CCNC(=O)c1cnn(-c2ccccc2)c1-c1ccccc1 | -11.7% | – |
| CCN(CC)S(=O)(=O)c1cccc(-c2n[nH]c(=S)n2/N=C/c2ccc(C(=O)OC)cc2)c1 | – | 10.6 µM (active) |
| COc1cccc(-c2cnc(C(O)c3ccccc3OC)[nH]2)c1 (stereo not drawn) | -12.1% | – |
| CC[C@@H]1CC2=C(C(=O)OC(C)(C)O2)[C@@H](CC)O1 | 0.545% | – |
| COc1cccc(NC(=O)N(C)C[C@@H]2Oc3ncc(Br)cc3C(=O)N([C@@H](C)CO)C[C@H]2C)c1 | -14.8% | – |
| COc1ccc(/C=C2/C(=O)N(c3ccccc3)N=C2C)c(OC)c1 | – | 18.9 µM (active) |
| COc1ccc(OC)c(NC(=O)C2(C)CCN2C(=O)Cc2ccccc2)c1 (stereo not drawn) | -5.3% | – |
| COC(=O)C1=CN(c2c(C)cc(C)cc2C)C(N)=C(C#N)C1c1cccc(F)c1 (stereo not drawn) | 0.842% | – |
| COc1cc(/C=N/Nc2ccc(C)cc2)cc(Br)c1O | – | 29.9 µM (active) |
| CN1CCN(CCCNC(=O)c2ccc(/C=C3\Oc4ccccc4N(Cc4ccc(Cl)cc4)C3=O)cc2)CC1 | -4.87% | – |
| Cn1c(=O)[nH]c(=O)c2c1nc(N1CCN(CCO)CC1)n2CCSc1nc2ccccc2s1 | -15.4% | – |
| CCCNC(=O)c1cc2c(c(-c3cccc(-c4ccc(C#N)cc4)c3)n1)[C@@H](CCO)N(C(=O)CC)C2 | -12.5% | – |
| COC(=O)C[C@H]1C=C[C@H](NC(=O)c2ccc(F)cc2)[C@@H](CO)O1 | -25.2% | – |
| COc1ccc(C)cc1NC(=O)NCc1ccccn1 | 3.53% | – |
| CC1(C(=O)O)CCCN(C(=O)/C=C/c2ccccc2)C1 (stereo not drawn) | -5.95% | – |
| O=C(NCC(O)c1nc2ccccc2[nH]1)c1ccc(Br)cc1 (stereo not drawn) | -3.2% | – |
| C[C@H]1CN([C@@H](C)CO)C(=O)CCCn2cc(nn2)CO[C@@H]1CN(C)S(=O)(=O)c1cccs1 | -15.8% | – |
| CC(=O)c1cccc(-c2cnc3c(NC=O)cc(-c4ccccc4Oc4ccccc4)cn23)c1 | -5.21% | – |

Source: PubChem BioAssay AID720504 (National Center for Advancing Translational Sciences (NCATS), 2013)
